The list is not random: actives were taken first. Their share in the collection is about 7.4%.
ELG1 genotox: qHTS screen for small molecules that induce genotoxicity in human embryonic kidney (HEK293T) cells expressing luciferase-tagged ELG1. HEK293T ELG1-luciferase reporter, luminescence, 16 h. Potency, µM (series often up to 46 µM), inactives show at the highest dose activity change, positive = activation, usual class: activators. hit rate 1.3% among 330,000; note: % of control where 0% means no effect; nearly all actives have a fitted effect of over 60% in size
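Genotoxic stress is detected as increased luminescence from luciferase-tagged ELG1 in HEK293T cells, measured with ONE-Glo after a 16 hr treatment at 37 °C.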
Rab9 prom act: qHTS Assay for Rab9 Promoter Activators; Huh7 Rab9 promoter-luciferase reporter, luminescence, 24 h; Potency, µM (highest dose often 9.22 µM), for the others: at the top dose activation, negative = inhibition, actives largely listed as activators; hit rate 2.8% among 320,000; AID 485297, 2010; note: % of control where 0% means no effect; nearly all actives have a fitted effect of over 60% in size
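Luciferase signal after 10 min detection reagent at ambient indicates Rab9 promoter upregulation; stably transfected Huh7 cells were treated 24 h with compound in DMSO at 37 °C, 5% CO2.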
FLuc modulator: qHTS profiling assay for firefly luciferase inhibitor/activator using purifed enzyme and Km concentrations of substrates (counterscreen for miR-21 project) | purified FLuc, Km substrates, luminescence inhibition | Potency, µM (titrated, usually from 57.5 µM), for inactives: top-dose activity change, negative = inhibition, hits mostly inhibitors | Luciferin 4-monooxygenase (Photinus pyralis), P08659 | hit rate 6.9% among 360,000;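 note: plate controls were vehicle for no effect and reference inhibitor for full effect; nearly all actives have a fitted effect of over 55% in size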
Target sequence (P08659 whole entry, looked up): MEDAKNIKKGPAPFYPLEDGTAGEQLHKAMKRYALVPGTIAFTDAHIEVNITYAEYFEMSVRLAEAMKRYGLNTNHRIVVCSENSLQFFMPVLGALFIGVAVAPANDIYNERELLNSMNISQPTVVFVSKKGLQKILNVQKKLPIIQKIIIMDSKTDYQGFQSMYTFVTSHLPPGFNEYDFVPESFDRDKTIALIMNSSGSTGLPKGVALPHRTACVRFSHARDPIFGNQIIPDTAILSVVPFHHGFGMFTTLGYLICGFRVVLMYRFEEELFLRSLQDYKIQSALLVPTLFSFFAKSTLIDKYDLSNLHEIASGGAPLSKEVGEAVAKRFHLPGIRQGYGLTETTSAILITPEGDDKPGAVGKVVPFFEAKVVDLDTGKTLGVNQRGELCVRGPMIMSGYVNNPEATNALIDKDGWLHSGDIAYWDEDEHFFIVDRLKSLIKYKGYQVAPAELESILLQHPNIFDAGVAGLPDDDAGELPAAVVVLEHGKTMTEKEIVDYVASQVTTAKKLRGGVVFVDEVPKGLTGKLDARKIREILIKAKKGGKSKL
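Purified P. pyralis luciferase (10nM final) with 10uM D-luciferin and 10uM ATP (Km levels) in 50mM Tris acetate pH 7.5, 10mM Mg acetate, 0.01% Tween-20, 0.05% BSA; qHTS 6-point titration, ~60 µM downward; luminescence read.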
NPC1 promoter act: qHTS Assay for NPC1 Promoter Activators | Huh7 NPC1 promoter luciferase reporter, 24 h | Potency, µM (top dose mostly 9.22 µM), for the others: top-dose activation, hits mostly activators | hit rate 2.4% among 320,000 | AID 485313, 2010; note: % of control where 0% means no effect; nearly all actives have a fitted effect of over 60% in size
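Cells: Huh7 expressing luciferase under the NPC1 promoter, 1500/well. Seeded 2 h, compound added, incubated 24 h at 37 °C. Luciferase reagent, 10 min ambient, then luminescence.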
KinaseGlo FLuc: Counterscreen for Luciferase (Kinase-Glo TM) Inhibition | AID 1379, 2008 | Potency, µM (titrated, usually from 38.3 µM), without a hit: at the highest dose activity change, negative = inhibition, actives largely listed as inhibitors | hit rate 0.28% among 200,000 | Kinase-Glo luciferase, ATP luminescence, 8 min; note: % is set by controls: 0 for no effect and ±100 for the full control effect; nearly all actives have a fitted effect of over 60% in size
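Recombinant Kinase-Glo luciferase, 10 uM ATP (linear range), luciferin; imidazole pH 7.2 / KCl / MgCl2 / Tween / BSA buffer; 8 min RT; luminescence.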
SMN2 splice up: qHTS Assay for Enhancers of SMN2 Splice Variant Expression. HEK293 SMN2-luciferase splicing reporter, luminescence, 30-36 h. hit rate 2.8% among 210,000. Potency, µM (highest dose often 46.1 µM), for the others: at the top dose activity change, positive = activation, usual class: activators; note: % of control where 0% means no effect; nearly all actives have a fitted effect of over 55% in size
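HEK293 cells carry an SMN2 minigene-luciferase reporter in which exon 7 inclusion puts luciferase in frame. Cells were seeded at 2000 cells/well, attached for 10-12 hours, then exposed to compounds for 30-36 hours at 37C before ONE-Glo luminescence.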
* marks the source's active call; other numbers are inactive results; ? = inconclusive; · = no result given; [ ] = dose if it differs, or a comment. Calls come from the whole dose curve; as a rule, active = well fitted curve in the direction sought with a large enough effect; inconclusive = small, poorly fitted or top-dose-only effect, or another doubt; inactive = no such curve, though single readings can be large; an effect the other way counts as inactive or inconclusive. Potency is the fitted concentration of half-maximal effect.

SMILES	ELG1 genotox	Rab9 prom act	FLuc modulator	NPC1 promoter act	KinaseGlo FLuc	SMN2 splice up
Fc1cccc(Cl)c1-c1nnc2ccc3ccccc3n12	5%	-8%	19µM*	-8%	-3%	-51%
COc1cccc(-n2c(SCC(N)=O)nc3c([nH]c4ccccc43)c2=O)c1	14%	2%	-12%	1%	2%	13µM*
CCOC(=O)C1CCCN(C(=O)CSCc2ccccc2)C1 (centres undefined)	14%	6%	?	?	-1%	4%
Cc1ccc(/C=C/C(=O)c2c(C)nc3ccccn23)cc1	16%	1.4µM*	1.1µM*	?	-1%	?
Cc1c(C(=O)Nc2cc(F)ccc2F)sc2nc3n(c(=O)c12)CCCCC3	16µM*	1.6µM*	-7%	2.8µM*	·	·
COc1ccccc1-c1nn2c(-c3ccccc3Cl)nnc2s1	1%	3%	-2%	1%	3%	-8%
NNC(=O)c1ccc(CSc2nc3ccccc3s2)cc1	7%	16%	17µM*	1%	2%	-3%
Cc1noc(NS(=O)(=O)c2ccc(N/C=C\C(=O)c3ccc(Br)cc3)cc2)c1C	1%	-10%	27µM*	3%	1%	·
CCCCCS(=O)(=O)CCCCCCCCCCn1c(-c2ccc(O)cc2)c(C)c2cc(O)ccc21	·	·	·	·	0%	-114%
O=C1OC2(c3cc(Br)c(O)c(Br)c3Oc3c2cc(Br)c(O)c3Br)c2c(Cl)c(Cl)c(Cl)c(Cl)c21	·	·	·	·	·	-17%
CCC1CCCCN1C(=O)Cn1c(=O)n(-c2ccc(Cl)c(Cl)c2)c(=O)c2c(C)c(C(=O)N(C)C)sc21 (centres undefined)	·	·	-8%	·	·	·
Cc1ccc2nc(-c3ccc(SCC(=O)Nc4ccc5c(c4)OCCO5)nc3)[nH]c2c1	?	2.8µM*	0.6µM*	3.2µM*	-7%	?
CCc1ccc2oc(-c3cccc(NC(=O)C(C)(C)Oc4ccc(Br)cc4)c3)nc2c1	·	·	2.1µM*	·	·	5µM*
O=C(CSc1ncnc2ccccc12)c1ccco1	?	3.2µM*	3µM*	3.2µM*	-20%	·
COc1ccc(/C=C2\CCC(C3CCCC3)C2=O)c(OC)c1 (centres undefined)	8%	13%	21µM*	25%	·	·
COc1ccc(-c2nc3sc(CCNC(=O)C(=O)Nc4cccc(NC(C)=O)c4)c(C)n3n2)cc1	·	·	5%	·	·	·
CCOC(=O)N1CCN(C(=O)C2CCN(C(=O)c3ccc(C(C)(C)C)cc3)CC2)CC1	0%	-10%	3%	1%	·	·
CCn1c2ccccc2c2c3ncc4cccn4c3ccc21	12%	?	3µM*	3.2µM*	·	·
CCc1ccccc1Nc1ncnc2c1cnn2-c1ccc(Cl)cc1	·	·	12µM*	·	·	·
CCN(CC)CCN1C(=O)C(=O)/C(=C(/O)c2ccc(OC)cc2)C1c1ccco1 (centres undefined)	3%	6%	?	15%	·	·
COc1cccc(C(=O)NOCc2ccccc2)c1OC	?	?	27µM*	?	·	·
COc1ccc2nc(SCC(=O)Nc3cc(C)on3)[nH]c2c1	5%	3%	4%	-1%	7%	-22%
CCCCn1c(SCC(=O)NC2CC2)nc2ccccc2c1=O	13%	6%	5%	1%	·	·
CN(C)NC(=S)NC1CCS(=O)(=O)C1 (centres undefined)	0%	1%	-2%	-3%	·	·
CC(C)(C)[C@H]1C=C(C(N)=O)O[C@@H](OCCCCO)C1	0%	3%	0%	1%	·	·
O=C(CSc1nnc(-c2ccccn2)o1)Nc1ccccc1F	?	0.79µM*	2%	0.45µM*	·	·
Cc1nc(N)nc(N/N=C/c2c(F)cccc2Cl)n1	8%	-2%	?	7%	·	·
Cc1ccc(Nc2nc(N)nc(CSc3nc4ccccc4s3)n2)cc1	-7%	0%	-26%	3%	2%	-1%

From PubChem
